The structures appear in SMILES notation. Several values for one entry are separate records, joined by “and”; a condition that tells them apart may be missing. Equal entries are not always repeated. Records with an inconclusive call do not appear. The source holds several records for some structures; these can differ, active in one and inactive in another. Activity calls are given as the source filed them. Calls come from the whole dose curve; as a rule, active = well fitted cell-killing curve with a large enough effect in the repeat runs; inconclusive = weak or mixed curves, or effect the other way; inactive = no such curve, though single readings can be large or run the other way.
% is set by controls: 0 for no effect and ±100 for the full control effect; potency is the fitted concentration of half-maximal effect.

A short description of the assay: qHTS assay to identify small molecule agonists of the estrogen receptor alpha (ER-alpha) signaling pathway in the presence of an antagonist - cell viability counter screen (AID 1259386).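 Note: cells exposed to compounds for 22 h at 37 °C before the viability read; nearly all actives have a fitted effect of over 30% in size.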 Conditions: VM7Luc4E2 viability, CellTiter-Fluor fluorescence, 22 h; series mostly up to 92.4 µM; activity change, negative = cytotoxicity: at the top concentration. From the text:
National Center for Advancing Translational Sciences [NCATS]
NIH Chemical Genomics Center [NCGC]
U.S. Environmental Protection Agency [EPA]
National Institutes of Environmental Health Sciences [NIEHS]
National Toxicology Program [NTP]
U.S. Food and Drug Administration [FDA]
Estrogen receptor (ER), a member of nuclear hormone receptor plays an important role in development, metabolic homeostasis and reproduction. Two subtypes of ER, ER-alpha and ER-beta, have similar expression patterns with some uniqueness in both types. Endocrine disrupting chemicals (EDCs) and their interactions with steroid hormone receptors like ER causes disruption of normal endocrine function. Therefore, it is important to understand the effect of environmental chemicals in ER signaling pathway. For identifying ER agonists, VM7Luc4E2 cell line has been used in the current assay.
VM7Luc4E2 cell line (provided by Denison MS, University of California) endogenously expresses full-length ER-alpha and is stably transfected with a plasmid containing four estrogen responsive elements (ERE) upstream of a luciferase reporter gene. This current screening for measuring luciferase reporter gene activity using VM7Luc4E2 cells against Tox21 10K library collection is a confirmation study on agonist mode screening in presence of ER-antagonist (ICI-182,780) at 10.0nM final concentration. The cytotoxicity of the compounds was tested in parallel by measuring the cell viability using CellTiter-Fluor assay system (Promega, Madison, WI) in the same wells.
Tox21 Assay Protocol Summary:
VM7Luc4E2 cells were cultured in phenol red free assay medium containing 10% charcoal stripped FBS for 5 days prior to the assay. The cells were dispensed at 4,000 cells in 4uL of assay medium per well into white wall/solid-bottom 1536-well plates (Corning Life Sciences, Corning, NY) using a Multidrop Combi (Thermo Fisher Scientific Inc., Waltham, MA) dispenser. After the assay plates were incubated at 37C and 5% CO2 for 24hr, 1uL of 10.0nM (final concentration) ICI-182,780 or assay buffer was added using two separate tips of Flying Reagent Dispenser (FRD, Aurora Discovery, San Diego, CA). Then 23nL of compounds dissolved in DMSO at 15 concentrations and positive controls or DMSO only was transferred to the assay plates by a Pintool station (Wako, San Diego, CA). The assay plates were incubated at 37C and 5% CO2 for 22hr. After 21hr incubation at 37C, 1uL/well CellTiter-Fluor reagent (Promega Corporation, Madison, WI) was added to each well using FRD and after 1hr incubation at 37C and 5% CO2, the fluorescence signal was measured on ViewLux plate reader (PerkinElmer, Shelton, CT).
On to `CCOc1ccc2c(c1)C(C)=CC(C)(C)N2`, for which the Potency entry was “inactive”.

For the compound `Cc1cccc(O)c1C`, the Potency entry is “inactive”.

Consider `Cc1ccnc2c1NC(=O)c1cccnc1N2C1CC1`, for which the Potency entry is “inactive”.

In the case of `O=Cc1ccc(Cl)cc1`, the “activity change, negative = cytotoxicity” value is 1.83% (inactive).

Turning to `Cc1cccc2n[nH]nc12`, the Potency result is “inactive”.

As to `COc1ccc(CCN(C)CCCC(C#N)(c2ccc(OC)c(OC)c2)C(C)C)cc1OC` (stereo not given), the Potency is 30.6 µM (active).

For `NC(=Nc1ccccc1)Nc1ccccc1`, the “activity change, negative = cytotoxicity” value was -9.15% [at 42.5 µM] (inactive).

On to `COC(=O)c1cccc(C(=O)OC)c1`, for which the Potency entry was “inactive”.

`CCc1ccc(C(c2ccc(CC)cc2)C(Cl)Cl)cc1`: the Potency result was “inactive”.

Consider `Nc1cc(S(=O)(=O)O)cc2cc(S(=O)(=O)O)cc(O)c12`, for which the Potency is 48.3 µM (active) and 30.6 µM (active).

As to `CCc1cc(C(C)(C)C)c(O)c(C(C)(C)C)c1`, the Potency result is “inactive”.

Take `NCCCCCC(=O)O`: the “activity change, negative = cytotoxicity” value was 1.73% [at 42.5 µM] (inactive).

Consider `c1ccc2c(c1)CCCC2C1=NCCN1` (stereo not given), for which the “activity change, negative = cytotoxicity” value is -0.645% [at 42.5 µM] (inactive).

Regarding `O=C(Nc1ccccc1SSc1ccccc1NC(=O)c1ccccc1)c1ccccc1`, the Potency result is “inactive”.

Consider `O=C1Nc2ccccc2C1(c1ccc(O)cc1)c1ccc(O)cc1`, for which the Potency was 1.37 µM (active) and 944 nM (active).

Consider `CC(=O)N[C@@H](CS)C(=O)O`, for which the Potency result is “inactive”.

As to `NNCCc1ccccc1`, the Potency entry was “inactive”.

As for `COc1ccc(CCN2CCC(Nc3nc4ccccc4n3Cc3ccc(F)cc3)CC2)cc1`, the Potency is 39.4 µM (active) and inactive.

As to `O=S(=O)(O)c1ccc2nc(-c3ccccc3)[nH]c2c1`, the Potency entry is “inactive”.

For the compound `O=C(O)CCc1ccccc1`, the “activity change, negative = cytotoxicity” value was 0.313% (inactive).

As for `NC(N)=Nc1nc(CSCC/C(N)=N/S(N)(=O)=O)cs1`, the “activity change, negative = cytotoxicity” value was -6.39% [at 42.5 µM] (inactive).

On to `CCCCCCCCCCCCCCCCCl`, for which the activity change, negative = cytotoxicity is -1.56% [at 19 µM] (inactive).

`CCC(=O)/C=C/C1C(C)=CCCC1(C)C` (stereo not given): the Potency entry was “inactive”.

With `OCCOCCN1CCN(C(c2ccccc2)c2ccc(Cl)cc2)CC1` (stereo not given), the “activity change, negative = cytotoxicity” value is -5.55% [at 42.5 µM] (inactive).

Regarding `NC(Cc1ccc(Cl)cc1)C(=O)O` (stereo not given), the activity change, negative = cytotoxicity was 2.8% [at 0.349 µM] (inactive).

As to `CC(C)(C)c1cc(C(C)(C)C)c(O)c(C(C)(C)C)c1`, the Potency entry was “inactive”.

As for `CCC[C@H](N[C@@H](C)C(=O)N1[C@H](C(=O)O)C[C@@H]2CCCC[C@@H]21)C(=O)OCC`, the Potency entry was “inactive”.

With `O=C(Cl)c1cccc(C(=O)Cl)c1`, the Potency entry was “inactive”.

As for `CC(=O)CC(=O)Nc1ccc2[nH]c(=O)[nH]c2c1`, the “activity change, negative = cytotoxicity” value is -0.359% (inactive).

Take `C=CS(=O)(=O)O`: the “activity change, negative = cytotoxicity” value was 1.07% (inactive).

On to `N[C@@H]1CONC1=O`, for which the “activity change, negative = cytotoxicity” value is 3.03% [at 42.5 µM] (inactive).

On to `CCN(CC)c1ccc2c(C)cc(=O)oc2c1`, for which the Potency result was “inactive”.

For `CC(=O)CC(C)=O`, the “activity change, negative = cytotoxicity” value is 2.11% (inactive).

For `[Cl][In]([Cl])[Cl]`, the Potency entry is “inactive”.

As for `O=C1NCC2(CCN(CCc3ccccc3)CC2)O1`, the “activity change, negative = cytotoxicity” value was 2.79% [at 42.5 µM] (inactive).

Take `CCCCCCCCCCCC[N+](C)(C)C`: the Potency is 54.5 µM (active).

For the compound `Cc1c(O)cccc1C(=O)N[C@@H](CSc1ccccc1)[C@H](O)CN1C[C@H]2CCCC[C@H]2C[C@H]1C(=O)NC(C)(C)C`, the Potency is 29.8 µM (active) and 11.9 µM (active).

Consider `O=C(OCc1ccccc1)c1ccc(O)cc1`, for which the Potency result is “inactive”.

With `NC(N)=NC(=O)Cc1c(Cl)cccc1Cl`, the “activity change, negative = cytotoxicity” value was -13.2% [at 42.5 µM] (inactive).

On to `CC(C)(O)CCC(C)(C)O`, for which the “activity change, negative = cytotoxicity” value was -7.08% (inactive).

These data come from PubChem BioAssay (Tox21).
